Screening data from PubChem BioAssay.
Compounds with a hit are over-represented: about 2.9% of the library has one in this group of screens.
PfG6PD inh = PfG6PD (Plasmodium falciparum) enzyme inhibition. inhibition, % at 20 µM. 350,000 tested, 0.78% active. PfGluPho enzyme, NADPH resazurin-diaphorase fluorescence;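 active = inhibition reaching at least a set limit at 20 µM in the primary screen, cut at about 59% in these data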
H9c2 TAG inh = triacylglycerol accumulation inhibition; H9c2 cells, Nile Red lipid (TAG) fluorescence; cells loaded with 200 µM oleic acid; 230,000 tested, 0.66% active; AID 651582; inhibition, % at 12.5 µM;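 active = pattern-corrected inhibition of lipid staining of at least 50% with the nuclear-stain viability signal not falling by more than 50%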
Cardio protect = protects H9c2 cardiomyocytes from peroxide injury | protection from H2O2 cell death, % at 20 µM | 360,000 tested, 0.63% active | H2O2 injury protection, ATPLite, 2 h;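 active = compounds giving at least 50% protection of heart cells from peroxide-induced death in the single-dose screen, raw or plate-pattern-corrected value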
NadD block = NadD (S. aureus) enzyme inhibition; purified NadD enzyme, colorimetric absorbance read-out; inhibition, % at 20 µM; 360,000 tested, 0.78% active; AID 602399; in the data active = inhibition above about 26%
APOBEC3G inh = inhibitors of human APOBEC3G DNA deaminase; Q9HC16; recombinant A3G, ssDNA deamination FAM/TAMRA fluorescence; inhibition, % at 20 µM; 330,000 tested, 0.28% active; AID 493012;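 active = inhibition of at least 40% at 20 µM, with no more than 30% in the related APOBEC3A deaminase screen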
Target sequence (Q9HC16 whole entry, looked up): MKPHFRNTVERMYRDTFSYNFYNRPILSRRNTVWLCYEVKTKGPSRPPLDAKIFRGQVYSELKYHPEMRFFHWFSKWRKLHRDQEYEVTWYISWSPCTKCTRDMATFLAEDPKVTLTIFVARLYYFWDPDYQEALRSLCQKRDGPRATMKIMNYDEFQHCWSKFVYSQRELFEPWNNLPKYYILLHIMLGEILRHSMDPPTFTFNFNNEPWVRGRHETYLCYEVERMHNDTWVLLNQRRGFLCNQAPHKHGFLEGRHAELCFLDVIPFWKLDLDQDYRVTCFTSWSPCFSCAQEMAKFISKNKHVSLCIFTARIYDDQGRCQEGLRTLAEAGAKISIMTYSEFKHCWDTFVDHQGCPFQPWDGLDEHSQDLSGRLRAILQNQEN
A3A deaminase = blocks human APOBEC3A ssDNA deamination. P31941. inhibition, % at 20 µM. 330,000 tested, 0.41% active. recombinant A3A, FAM/TAMRA ssDNA deamination fluorescence. AID 493011;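 active = at least 40% inhibition at 20 µM here, with at most 30% in a related deaminase screen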
A3A conf = APOBEC3A (human) deaminase inhibition, confirmed; shares compounds with A3A deaminase; recombinant A3A, ssDNA deaminase UDG fluorescence assay; inhibition, % at 20 µM; 1,400 tested, 63% active; AID 493151;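 active = inhibition reaching a set limit, 80% of the first screen's cutoff, at 20 µM in any replicate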
UDG A3A counter = UDG inhibition in APOBEC3A counter-screen; shares compounds with A3A deaminase; UDG counterscreen, FAM/TAMRA uracil oligo fluorescence; inhibition, % at 20 µM; 1,000 tested, under 10 active; call rule not given here
Of the large screens only hits and unclear results are named; the others gave an inactive call (follow-up assays come after a bar, where shown).

O=C(c1cccc(F)c1)N1CCN(C(=O)C(c2ccccc2)c2ccccc2)CC1	none (no result: H9c2 TAG inh)
O=C(CN1C(=O)NC2(CCCCCC2)C1=O)Nc1ccccc1[N+](=O)[O-]	none
CN(c1ccc(C(=O)Nc2cccnc2)cc1)S(=O)(=O)c1ccccc1	A3A deaminase 52.4 (no result: H9c2 TAG inh) | A3A conf inactive
Cc1ccc(NC2=CC(=O)C(=O)c3ccccc32)cc1	none (no result: H9c2 TAG inh)
Cc1cc(C)nc(/N=C2/NC(=O)CS2)n1	A3A deaminase 64 (no result: H9c2 TAG inh) | A3A conf inactive | UDG A3A counter inactive
COc1cccc(NC(=O)C2(C)CCN2C(=O)Cc2cccc3ccccc23)c1 (stereo not drawn)	none (no result: PfG6PD inh, APOBEC3G inh, A3A deaminase)
O=C(O)C/C(=C\c1cc(Cl)c2c(c1)OCO2)c1nc2ccccc2s1	A3A deaminase 45 (no result: H9c2 TAG inh) | A3A conf 38 | UDG A3A counter inactive
CC(=O)NCCCNC(=S)NCCCN(Cc1ccc(Cl)cc1)c1ccc(Br)cn1	none (no result: PfG6PD inh, APOBEC3G inh, A3A deaminase)
Cc1ccc(S(=O)(=O)N2CCN(C(=O)COC(=O)CCOc3ccccc3C)CC2)c(C)c1	A3A deaminase 47 | A3A conf 62 | UDG A3A counter inactive
COCCOC(=O)c1[nH]c2c(c1C)C(=O)CC(c1ccco1)C2 (stereo not drawn)	H9c2 TAG inh 60, A3A deaminase 56 | A3A conf 45 | UDG A3A counter inactive
COCCCNC(=O)c1c(N)n(/N=C/c2ccccn2)c2nc3ccccc3nc12	none
O=C(/C=C/c1ccccc1)c1cc(Br)ccc(=O)c1O	A3A deaminase 41 (no result: H9c2 TAG inh) | A3A conf 40
O=C(CCc1ccccc1)Nc1ncn[nH]1	A3A deaminase 93.6 | A3A conf inactive | UDG A3A counter inactive
COc1cccc(/C=C/C(=O)N2CCN(c3n[nH]c(=O)[nH]c3=O)CC2)c1OC	none
CC(=O)C[C@@H](O)CC(=O)[C@@H]1OC(=O)CCCCCCCCc2ccccc21	none
Cc1ccc2nc(N3C(=O)C(O)=C(C(=O)c4ccc(C)o4)C3c3ccco3)sc2c1 (stereo not drawn)	none
CCCCN(C(=O)c1ccco1)C1CCS(=O)(=O)C1 (stereo not drawn)	A3A deaminase 65 | A3A conf inactive | UDG A3A counter inactive
CCCn1c(SC(C)C(=O)NCC2CCCO2)nc2sc3c(c2c1=O)CCC3 (stereo not drawn)	none
COc1ccc(C2c3cc4c(cc3OC(NNC(N)=O)C2C)OCO4)cc1 (stereo not drawn)	none (no result: APOBEC3G inh, A3A deaminase)
COc1ccc(Nc2sc(C(=O)c3ccc(Cl)cc3)c(N)c2C(=O)Nc2ccccc2OC)cc1	none (no result: H9c2 TAG inh)
CC1(C)CN(c2cccc(C#N)c2)C1=O	none
CCN(CC)S(=O)(=O)c1ccc(OC)c(NC(=O)CC2CCCC2)c1	none (no result: H9c2 TAG inh)
CCN1C(=NCCCOC(C)C)N[C@@H](CCc2ccccc2)[C@H](C(=O)NCCCOC(C)C)[C@H]1C	A3A deaminase 42 | A3A conf 58 | UDG A3A counter inactive
CC(C)[N+](C)(C)CC#CC(O)(c1ccccc1)c1ccccc1	A3A deaminase 65 | A3A conf 73 | UDG A3A counter inactive
CCCn1c(=NC(=O)c2ccncc2)c(C#N)cc2c(=O)n3cccc(C)c3nc21	none (no result: APOBEC3G inh, A3A deaminase)
CC(Nc1ccc(F)cc1)=[N+](C)CCNS(=O)(=O)c1ccc(Cl)cc1	A3A deaminase 55 (no result: H9c2 TAG inh) | A3A conf inactive
COc1ccc([N+](=O)[O-])cc1CSc1ccccn1	A3A deaminase 52 (no result: H9c2 TAG inh) | A3A conf 46 | UDG A3A counter inactive
COc1ccc(/C=N/NC(=O)c2ccc(Cl)cc2)cc1Cn1cc(Cl)cn1	none
COc1ccc2c(c1)[N+](C)(C)C(C)(C)C=C2C	A3A deaminase 56 | A3A conf 82 | UDG A3A counter inactive
CC1(C)CN(c2cccc(-c3ccnc4ncnn34)c2)C1=O	A3A deaminase 54 | A3A conf inactive | UDG A3A counter inactive
CC(CSc1n[nH]c(=S)s1)c1ccccc1 (stereo not drawn)	none (no result: APOBEC3G inh, A3A deaminase)
COc1cccc(CN2CCC2(C)C(=O)NCCc2ccccn2)c1OC (stereo not drawn)	none (no result: PfG6PD inh, APOBEC3G inh, A3A deaminase)
